From the supplement of paper PMC5940239

Test system: Madurella mycetomatis MM55
Assay: percent growth relative to solvent control; higher = less inhibition, active = 20 or less
Details: 100 µM; 7 days

Structure (SMILES) | percent growth
C[C@H]1c2cccc(O)c2C(=O)C2=C(O)[C@]3(O)C(=O)C(C(N)=O)=C(O)[C@@H](N(C)C)[C@@H]3[C@@H](O)[C@@H]21 | 121% (inactive)
CCOc1ccc2cc(-c3nn(C(C)(C)C)c(N)c3C(N)=O)cnc2c1 | 98.2% (inactive)
Cc1noc(C)c1C(=O)N1CCCC(c2[nH]c3c(C)cccc3c2-c2ccncc2)C1 (configuration not stated) | 51.6% (inactive)
Cc1cc(C(=O)Nc2ccc(-c3ccccc3)cc2)no1 | 199% (inactive)
CCOC(=O)NC(=O)c1ccsc1NC(=O)c1nc2ccccc2s1 | 78.6% (inactive)
CCN(CC)S(=O)(=O)c1ccc(Cl)c(C(=O)Nc2ccc3nc(C)sc3c2)c1 | 119% (inactive)
Cc1cc(C)cc(COc2ccc3c(C)c(CCC(=O)O)c(=O)oc3c2C)c1 | 84.8% (inactive)
CCc1ccccc1-n1c(C)cn2c3c(=O)n(C(C(=O)OC)C(C)C)c(=O)n(C)c3nc12 (configuration not stated) | 79.9% (inactive)
CC(=O)N1CCc2cc3nc(C)cc(C)c3cc21 | 84.2% (inactive)
O=C(C1CCCCC1)N1CC(=O)N2CCc3ccccc3C2C1 (configuration not stated) | 92.7% (inactive)
C[C@H](C(N)=O)N1CCCC[C@@H]1c1ccc(OCc2cccc(F)c2)cc1 | 92% (inactive)
CCn1cnc2c(Nc3cc(F)cc(F)c3)nc(C#N)nc21 | 95.2% (inactive)
O=C(Nc1c(O)cccc1-c1nc2c(C(=O)O)cccc2o1)c1cc(-c2ccccc2)on1 | 113% (inactive)
O=C(Cn1ccnc1[N+](=O)[O-])NCc1ccccc1 | 129% (inactive)
O=C(NCCN1CCCC1)c1cc(NCCCCN2CCC(F)(F)CC2)nc2ccc(Cl)cc12 | 61.8% (inactive)
CS(=O)(=O)N1CCC(CCn2nc(Cc3cccc4ccccc34)c3c(N)ncnc32)CC1 | 81.9% (inactive)
COc1ccc(C2CC(c3cccs3)=NN2C(=O)c2ccco2)cc1OC (configuration not stated) | 100% (inactive)
COc1ccc(Cn2cnc3c(-c4ccco4)nc(Cl)nc32)cc1 | 82.7% (inactive)
Cc1cc(Cl)ccc1NC(=O)CCc1ccc(S(=O)(=O)NCC(C)C)cc1 | 91.1% (inactive)
CNc1snc(C)c1C(=O)NCCOc1ccc(OC)cc1 | 92.2% (inactive)
CC[C@@H]([C@H](C)O)n1ncn(-c2ccc(N3CCN(c4ccc(OC[C@@H]5CO[C@@](Cn6cncn6)(c6ccc(F)cc6F)C5)cc4)CC3)cc2)c1=O | 0.417% (active)
CCc1ccc(C(NCc2nc(N)nc(N(C)C)n2)C(C)C)cc1 (configuration not stated) | 49.1% (inactive)
